# Source: PubChem BioAssay (NCI)
# This is part of a sample that, as a whole, favours compounds with a hit. Of some 83,000 tested, about 20% had one in any assay.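 Plates (96-well) were seeded with cells, treated with compound at one concentration, and incubated for 48 hours before percent growth was determined.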 The source made the active and inactive calls. Rule for the calls: active = growth percent below 10; inactive = the rest.
# Test system: SNB-19 CNS
# Test: NCI-60 one-dose screen, 48 h (100 = growth as untreated, 0 = no growth, -100 = all killed)
# Conditions: 10 µM unless noted
row,Compound,growth
1,COc1cccc(C(=O)NNc2nc(Cl)nc(Cl)n2)c1,93% (inactive)
2,O=C(/C=C/c1ccc(Cl)cc1)c1cccc(OCCCOc2cccc(C(=O)/C=C/c3ccc(Cl)cc3)c2)c1,99.1% (inactive)
3,COc1cc(OC)cc(-c2ccc(-c3ccc(C(=N)N)o3)o2)c1,51.3% (inactive)
4,Fc1cccc(-c2ccc3c(c2)C2(CCNCC2)CN3)c1,112% (inactive)
5,S=C(c1ccc2c(c1)OCO2)N1CCN(c2cccc(Cl)c2)CC1,40.4% (inactive)
6,O=C(NCc1cccc(CNC(=O)Nc2nc3ccccc3[nH]2)c1)Nc1nc2ccccc2[nH]1,9.35% (active)
7,CCOC(=O)c1cnc2c(N=Nc3ccc(OC)cc3)c(N)nn2c1N,98.6% (inactive)
8,Cc1ccc2nc(NC(=O)CSc3nc(-c4ccccc4)c(C#N)c4nnnn34)sc2c1,102% (inactive)
9,C#CC#CC#CC#CC#CC#CC#CC#CC[C@@H]1OC[C@@H](COC(=O)O[C@@H](C(=O)O[C@H]2C[C@@]3(O)[C@@H](OC(=O)c4ccccc4)[C@@H]4[C@]5(OC(C)=O)CO[C@@H]5C[C@H](O)[C@@]4(C)C(=O)[C@H](OC(C)=O)C(=C2C)C3(C)C)[C@@H](NC(=O)c2ccccc2)c2ccccc2)O1,14.9% (inactive)
10,COCCn1cc(-c2csc(-c3c[nH]c4ccc(Br)cc34)n2)c2cccnc21,55.6% (inactive)
11,c1nc2ccc(-c3cc4ccc5[nH]ncc5c4c4c3CCCC4)cc2[nH]1,74.9% (inactive)
12,O=[N+]([O-])c1ccc(-c2cn3nc(-c4c[nH]c5ccccc45)sc3n2)cc1,93.4% (inactive)
13,CN(Cc1cnc2nc(N)nc(N)c2n1)c1ccc(C(=O)NC(CCC(=O)O)C(=O)O)cc1Br (centres undefined),45.4% (inactive)
14,COc1ccc(-c2nc3c(N)c(CO)cnc3s2)cc1,97.2% (inactive)
15,O=C(Cn1nnc2ccccc21)N/N=C/c1c[nH]c2ccccc12,41.3% (inactive)
16,N#Cc1cccc(C2C3=C(COC3=O)N(CCO)c3cc4c(cc32)OCO4)c1 (centres undefined),32.9% (inactive)
17,O=C(/C=C/C12c3ccccc3C(c3ccccc31)C1C(=O)NC(=O)C12)c1ccc(Br)cc1 (centres undefined),51.3% (inactive)
18,COc1cccc(/C=N/NC(=O)c2ccccc2N2CCCC2)c1O,65.8% (inactive)
19,COc1cc(/C=C/C(=O)c2ccc(-n3cc(CN4CCN(c5cc6c(cc5F)c(=O)c(C(=O)O)cn6C5CC5)CC4)nn3)cc2)ccc1O,53.8% (inactive)
20,C=CN(C(=O)N1CCN(c2cc3c(cc2F)c(=O)c(C(=O)O)cn3C2CC2)CC1)c1nc(-c2ccc(OC)cc2)cs1,19.2% (inactive)
21,Oc1ccc(/C=C/c2ccc(O)cc2)cc1,89.2% (inactive)
22,COc1ccc(/C=C/C(c2cc(OC)c(OC)c(OC)c2)n2ccnc2)cc1O (centres undefined),47.3% (inactive)
23,O=C(N=Nc1c(O)[nH]c2ccccc12)Nc1ccc(F)cc1,97% (inactive)
24,O=c1ccc(=O)n(-c2nc(-c3ccc([N+](=O)[O-])cc3)cs2)[nH]1,96.1% (inactive)
25,Oc1c(CN2CCC(N3CCCCC3)CC2)cc(Cc2cc(CN3CCC(N4CCCCC4)CC3)c(O)c3ncccc23)c2cccnc12,36.6% (inactive)

# Test system: U251 CNS
# Test: as above
# Conditions: 10 µM unless noted
row,Compound,growth
1,COc1ccc(/C(C)=C(\c2ccc(Cl)cc2)c2ccc(OCCN3CCCCC3)cc2)cc1,36.4% (inactive)
2,CN(C)CCCC1(c2ccc(F)cc2)OCc2cc(-c3ccc4cc[nH]c4c3)ccc21 (centres undefined),17.5% (inactive)
3,COc1ccc(/C=C/c2ccc3ccccc3n2)c(OC)c1,83.1% (inactive)
4,CCCCNC(=O)c1cc([N+](=O)[O-])cc(C2CCCCC2)c1O,24.1% (inactive)
5,Cc1ccc(C(=O)c2ccc(CC(=O)N=Nc3c(O)[nH]c4ccc(Br)cc34)n2C)cc1,92.6% (inactive)
6,CC1=C(C(=O)Nc2ccccc2)C(c2ccc3c(c2)OCO3)NC(=S)N1 (centres undefined),104% (inactive)
7,Nc1nc(N)c2c(n1)NC(c1cccc(Nc3ccnc4cc(C(F)(F)F)ccc34)c1)CC(c1ccc(Br)cc1)=N2 (centres undefined),44.7% (inactive)
8,O=C1c2ccccc2C(=O)c2c1c(C(=O)NCc1ccccc1)c1ccccn21,93.6% (inactive)
9,COc1ccc(-c2ccc(-c3ccc(C(=N)N)nc3)s2)cc1Cl,-71.7% (active)
10,O=C(CI)NC(=O)NC(=O)NCc1ccccc1,84% (inactive)
11,COc1ccc(C2=CC(c3cc(OC)c(OC)c(OC)c3)n3ncnc3N2)cc1 (centres undefined),6.34% (active)
12,Cc1ccc(C(=O)Nc2cccc(C#Cc3cccc4[nH]nc(N)c34)c2)cc1C(F)(F)F,81.5% (inactive)
13,CCOC(=O)c1ccccc1-c1c2ccc(=[N+](C)C)cc-2oc2cc(N(C)C)ccc12,14.6% (inactive)
14,NC(=O)c1c(NC(=O)c2cccc(C(F)(F)F)c2)sc2c1CCC(=O)C2,7.56% (active)
15,COc1cccc(C(=O)NNc2nc(Cl)nc(Cl)n2)c1,99.2% (inactive)
16,O=C(/C=C/c1ccc(Cl)cc1)c1cccc(OCCCOc2cccc(C(=O)/C=C/c3ccc(Cl)cc3)c2)c1,86.3% (inactive)
17,COc1cc(OC)cc(-c2ccc(-c3ccc(C(=N)N)o3)o2)c1,8.25% (active)
18,Fc1cccc(-c2ccc3c(c2)C2(CCNCC2)CN3)c1,107% (inactive)
19,S=C(c1ccc2c(c1)OCO2)N1CCN(c2cccc(Cl)c2)CC1,28.5% (inactive)
20,O=C(NCc1cccc(CNC(=O)Nc2nc3ccccc3[nH]2)c1)Nc1nc2ccccc2[nH]1,-77.9% (active)

row,Compound,growth
1,CCOC(=O)c1cnc2c(N=Nc3ccc(OC)cc3)c(N)nn2c1N,105% (inactive)
2,Cc1ccc2nc(NC(=O)CSc3nc(-c4ccccc4)c(C#N)c4nnnn34)sc2c1,104% (inactive)
3,C#CC#CC#CC#CC#CC#CC#CC#CC[C@@H]1OC[C@@H](COC(=O)O[C@@H](C(=O)O[C@H]2C[C@@]3(O)[C@@H](OC(=O)c4ccccc4)[C@@H]4[C@]5(OC(C)=O)CO[C@@H]5C[C@H](O)[C@@]4(C)C(=O)[C@H](OC(C)=O)C(=C2C)C3(C)C)[C@@H](NC(=O)c2ccccc2)c2ccccc2)O1,96.3% (inactive)
4,COCCn1cc(-c2csc(-c3c[nH]c4ccc(Br)cc34)n2)c2cccnc21,36.5% (inactive)
5,c1nc2ccc(-c3cc4ccc5[nH]ncc5c4c4c3CCCC4)cc2[nH]1,77.3% (inactive)
6,O=[N+]([O-])c1ccc(-c2cn3nc(-c4c[nH]c5ccccc45)sc3n2)cc1,96.9% (inactive)
7,CN(Cc1cnc2nc(N)nc(N)c2n1)c1ccc(C(=O)NC(CCC(=O)O)C(=O)O)cc1Br (centres undefined),43% (inactive)
8,COc1ccc(-c2nc3c(N)c(CO)cnc3s2)cc1,88.6% (inactive)
9,O=C(Cn1nnc2ccccc21)N/N=C/c1c[nH]c2ccccc12,39.5% (inactive)
10,N#Cc1cccc(C2C3=C(COC3=O)N(CCO)c3cc4c(cc32)OCO4)c1 (centres undefined),21.7% (inactive)
11,O=C(/C=C/C12c3ccccc3C(c3ccccc31)C1C(=O)NC(=O)C12)c1ccc(Br)cc1 (centres undefined),29.2% (inactive)
12,COc1cccc(/C=N/NC(=O)c2ccccc2N2CCCC2)c1O,46.7% (inactive)
13,COc1cc(/C=C/C(=O)c2ccc(-n3cc(CN4CCN(c5cc6c(cc5F)c(=O)c(C(=O)O)cn6C5CC5)CC4)nn3)cc2)ccc1O,34.3% (inactive)
14,C=CN(C(=O)N1CCN(c2cc3c(cc2F)c(=O)c(C(=O)O)cn3C2CC2)CC1)c1nc(-c2ccc(OC)cc2)cs1,13.4% (inactive)
15,Oc1ccc(/C=C/c2ccc(O)cc2)cc1,39.1% (inactive)
16,COc1ccc(/C=C/C(c2cc(OC)c(OC)c(OC)c2)n2ccnc2)cc1O (centres undefined),27.1% (inactive)
17,O=C(N=Nc1c(O)[nH]c2ccccc12)Nc1ccc(F)cc1,90.7% (inactive)
18,O=c1ccc(=O)n(-c2nc(-c3ccc([N+](=O)[O-])cc3)cs2)[nH]1,95.6% (inactive)
19,Oc1c(CN2CCC(N3CCCCC3)CC2)cc(Cc2cc(CN3CCC(N4CCCCC4)CC3)c(O)c3ncccc23)c2cccnc12,24.6% (inactive)
